# Among all 5,500 compounds or so, about 2,000 (36%) were called active. Roughly 18% stayed inconclusive and do not appear here. The list shows a part of the results. A number with no mark means an inactive call. Rule as the data show it: active = normalized growth mostly below about 0.91 (no sharp cut-off); inconclusive = no clear call, values can overlap the other calls; inactive = mostly above about 0.92.
# Assay: chemical genetic growth profiling, strain panel (AID 1159580);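 also: tested at 20 µM; growth read once vehicle control cultures reached saturation at 30 °C; 1 = growth at the plate median or of vehicle wells; lower values mean less growth of the strain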
# Settings: S. cerevisiae deletion strains, growth OD
structure (smiles),measurement,setting,value
COc1ccc2c(c1)OCc1c-2oc2cc(OC)ccc12,normalized growth,"locus YJR075W, strain HOC1, active compounds read low",0.898
same,normalized growth,"locus YKL009W, strain mrt4, active compounds read low",1.02
same,normalized growth,"locus YKL068W, active compounds read low",1.01
same,normalized growth,"locus YKL085W, strain MDH1 (second series), active compounds read low",0.984
same,normalized growth,"locus YKL085W, strain MDH1, active compounds read low",0.984
same,normalized growth,"locus YKL160W, strain elf1, active compounds read low",0.748 (active)
same,normalized growth,"locus YKL190W, strain CNB1, active compounds read low",1
same,normalized growth,"locus YKR001C, strain vps1, active compounds read low",0.777 (active)
same,normalized growth,"locus YKR026C, strain gcn3, active compounds read low",0.988
same,normalized growth,"locus YKR091W, strain srl3, active compounds read low",0.987
same,normalized growth,"locus YLL001W, strain dnm1, active compounds read low",0.871 (active)
same,normalized growth,"locus YLL041C, strain sdh2, active compounds read low",0.972
same,normalized growth,"locus YLR027C, strain aat2, active compounds read low",0.8 (active)
same,normalized growth,"locus YLR039C, strain RIC1, active compounds read low",0.446 (active)
same,normalized growth,"locus YLR058C, strain SHM2, active compounds read low",0.936
same,normalized growth,"locus YLR102C, strain apc9, active compounds read low",1.01
same,normalized growth,"locus YLR113W, strain HOG1, active compounds read low",0.928
same,normalized growth,"locus YLR221C, strain rsa3, active compounds read low",0.762 (active)
same,normalized growth,"locus YLR258W, strain gsy2, active compounds read low",0.895 (active)
same,normalized growth,"locus YLR262C, strain YPT6 (second series), active compounds read low",0.387 (active)
same,normalized growth,"locus YLR262C, strain YPT6, active compounds read low",0.505 (active)
same,normalized growth,"locus YLR268W, strain sec22, active compounds read low",0.966
same,normalized growth,"locus YLR320W, strain mms22, active compounds read low",0.625 (active)
same,normalized growth,"locus YLR330W, strain CHS5, active compounds read low",0.929
same,normalized growth,"locus YLR342W, strain FKS1 (second series), active compounds read low",0.796
same,normalized growth,"locus YLR342W, strain FKS1, active compounds read low",0.73 (active)
same,normalized growth,"locus YLR357W, strain rsc2, active compounds read low",0.909
same,normalized growth,"locus YLR370C, strain arc18, active compounds read low",0.94
same,normalized growth,"locus YLR371W, strain rom2, active compounds read low",1.01
same,normalized growth,"locus YLR384C, strain iki3, active compounds read low",1.01
same,normalized growth,"locus YLR418C, strain cdc73, active compounds read low",0.901
same,normalized growth,"locus YML016C, strain PPZ1, active compounds read low",0.978
same,normalized growth,"locus YML032C, strain rad52, active compounds read low",0.959
same,normalized growth,"locus YML120C, strain ndi1, active compounds read low",0.842 (active)
same,normalized growth,"locus YML124C, strain tub3, active compounds read low",1.01
same,normalized growth,"locus YMR058W, strain fet3, active compounds read low",0.699 (active)
same,normalized growth,"locus YMR078C, strain ctf18, active compounds read low",1.01
same,normalized growth,"locus YMR125W, strain sto1, active compounds read low",0.877 (active)
same,normalized growth,"locus YMR129W, active compounds read low",0.985
same,normalized growth,"locus YMR205C, strain PFK2, active compounds read low",0.694 (active)
same,normalized growth,"locus YMR223W, strain ubp8, active compounds read low",1.01
same,normalized growth,"locus YMR231W, strain pep5, active compounds read low",0.912 (active)
same,normalized growth,"locus YMR263W, strain SAP30, active compounds read low",0.954
same,normalized growth,"locus YMR307W, strain GAS1, active compounds read low",1
same,normalized growth,"locus YNL067W, strain RPL9B, active compounds read low",0.92
same,normalized growth,"locus YNL071W, strain lat1, active compounds read low",0.502 (active)
same,normalized growth,"locus YNL153C, strain GIM3, active compounds read low",0.968
same,normalized growth,"locus YNL183C, strain NPR1, active compounds read low",0.888
same,normalized growth,"locus YNL209W, strain ssb2, active compounds read low",0.965
same,normalized growth,"locus YNL233W, strain BNI4, active compounds read low",0.9
same,normalized growth,"locus YNL248C, strain rpa49, active compounds read low",0.894
same,normalized growth,"locus YNL250W, strain rad50, active compounds read low",1.03
same,normalized growth,"locus YNL271C, strain bni1, active compounds read low",1.01
same,normalized growth,"locus YNL298W, strain CLA4, active compounds read low",1.03
same,normalized growth,"locus YNL307C, strain MCK1, active compounds read low",0.858 (active)
same,normalized growth,"locus YNL322C, strain KRE1 (second series), active compounds read low",0.955
same,normalized growth,"locus YNL322C, strain KRE1, active compounds read low",0.874 (active)
same,normalized growth,"locus YNR049C, strain mso1, active compounds read low",1
same,normalized growth,"locus YNR052C, strain pop2, active compounds read low",1.02
same,normalized growth,"locus YOL012C, strain htz1",0.977
same,normalized growth,"locus YOL147C, strain pex11, active compounds read low",1.01
same,normalized growth,"locus YOR001W, strain rrp6, active compounds read low",0.896
same,normalized growth,"locus YOR061W, strain CKA2, active compounds read low",1
same,normalized growth,"locus YOR069W, strain VPS5, active compounds read low",0.956
same,normalized growth,"locus YOR070C, strain gyp1, active compounds read low",0.836 (active)
same,normalized growth,"locus YOR080W, strain dia2, active compounds read low",1
same,normalized growth,"locus YOR083W, strain WHI5, active compounds read low",0.812 (active)
same,normalized growth,"locus YOR106W, strain vam3, active compounds read low",0.822 (active)
same,normalized growth,"locus YOR136W, strain idh2, active compounds read low",1
same,normalized growth,"locus YOR144C, strain elg1, active compounds read low",0.991
same,normalized growth,"locus YOR184W, strain ser1, active compounds read low",0.821 (active)
same,normalized growth,"locus YOR231W, strain MKK1, active compounds read low",0.938
same,normalized growth,"locus YOR265W, strain rbl2, active compounds read low",0.928 (active)
same,normalized growth,"locus YOR270C, strain vph1, active compounds read low",0.476 (active)
same,normalized growth,"locus YOR290C, strain snf2, active compounds read low",0.834 (active)
same,normalized growth,"locus YOR316C, strain cot1, active compounds read low",1.02
same,normalized growth,"locus YPL051W, strain arl3, active compounds read low",0.677 (active)
same,normalized growth,"locus YPL078C, strain atp4, active compounds read low",0.764 (active)
same,normalized growth,"locus YPL106C, strain sse1, active compounds read low",0.969
same,normalized growth,"locus YPL240C, strain hsp82, active compounds read low",0.915 (active)
same,normalized growth,"locus YPL256C, strain CLN2, active compounds read low",0.95
same,normalized growth,"locus YPR119W, strain clb2, active compounds read low",0.998
same,normalized growth,"locus YPR141C, strain kar3, active compounds read low",1.03
same,normalized growth,"locus YPR163C, strain tif3, active compounds read low",1
same,normalized growth,"locus YPR167C, strain met16, active compounds read low",0.992
same,normalized growth,"strain wtn01, active compounds read low",0.983

# Reference: PubChem BioAssay AID1159580 (chemical genetic matrix, 2015)
